Screen size: about 52,000 compounds; about 4,300 (8.3%) were called active. Many of the other results were omitted from the sample, so actives are more common in it than they were. A number with no mark means an inactive call. No stated cut-off is given here; in the data, active means survival mostly below about 52% (no sharp cut-off); inactive means mostly above about 56%.
The molecules below were run on DeltatarO mutant (assay: S. aureus survival, RN4220 and DeltatarO strains – OD600, teichoic acid synthesis inhibitors, primary screen (AID 463173)). Settings: S. aureus RN4220 wild type/DeltatarO growth, OD600, 18 h, active compounds read low, screened at 18.75 µg/mL (by protocol).
`O=C(Nc1ccc(C(F)(F)F)cc1)c1cc(S(=O)(=O)NC2CCCCC2)ccc1F` showed a survival of 92%. `O=C(NCCc1nc2ccccc2n1Cc1ccccc1F)c1ccc(F)cc1` gave a survival of 81%. In the case of `Cc1ccccc1OCCn1c(CCNC(=O)C(C)(C)C)nc2ccccc21`, the survival is reported as 82%. `CCCCNc1nc2c(S(=O)(=O)c3ccc(Br)cc3)nnn2c2ccsc12` was tested, and the survival was 74%. Molecule `Cc1ccc(-n2nc(CO)c(C(=O)NCc3cccnc3)n2)cc1` has a survival of 90%. With `COc1cc2c(cc1OC)C(c1ccc(Cl)cc1)N(c1ccc(C)c(F)c1)C(=O)C2` (centres undefined) the survival was 42% (active). `CCN1C(=O)CC(n2c(C)nc3ccccc32)C1=O` (centres undefined) showed a survival of 96%. Molecule `CCC(Sc1nc2cc(OC)c(OC)cc2c(=O)n1Cc1ccc(Cl)cc1)C(=O)NCCOC` (centres undefined) has a survival of 91%. With `Cc1ccc(Cn2c(CNS(=O)(=O)c3ccc(Cl)s3)nc3cccnc32)cc1` the survival was 124%. In the case of `O=C(c1cccc(Cl)c1)N1CCC(c2nc3c(nnn3Cc3ccc(F)cc3F)c(=O)[nH]2)CC1`, the survival is reported as 11% (active). `O=C(NCCSCc1ccccc1)C1CCN(S(=O)(=O)Cc2ccccc2)CC1` showed a survival of 66%. Molecule `COc1ccc(NC(=O)CN(C)S(=O)(=O)c2cnc[nH]2)cc1` has a survival of 95%. `COc1ccccc1N1CCN(c2nc3ccc(C(=O)c4ccccc4)cc3n3c(C)nnc23)CC1` was tested, and the survival was 46% (active). With `O=C(Nc1ccccc1C(=O)OCc1cc(=O)n2ccsc2n1)c1ccccc1Cl` the survival was 60%. `CCOc1ccc(-c2nonc2NC(=O)c2oc3ccc(F)cc3c2C)cc1` showed a survival of 117%. `CCCC1=Nc2cc(C(=O)NCCc3ccc(OC)cc3OC)ccc2Sc2ccccc21` was tested, and the survival was 99%. `COC(=O)c1sccc1S(=O)(=O)N(CC(=O)Nc1cccc(C)c1C)c1ccc(C)c(C)c1` showed a survival of 89%. For `COC(=O)c1cccc(CN2C(=O)SC(Nc3ccc(Br)cc3)C2=O)c1` (centres undefined), the survival was 23% (active). For `Cc1ccc(Cl)cc1NC(=O)CCc1c(C)nc2c3cccnc3nn2c1C`, the survival was 103%. Work on `CCc1ccc(CNC(=O)CCCn2ccc3cc(S(=O)(=O)N4CCCC4)ccc32)cc1` yielded a survival of 91%. In the case of `O=C(O)c1ccc(N=NN2CCCCC2)cc1`, the survival is reported as 75%. `O=C1N(CN2CCCCC2)c2ccccc2C12OCCCCO2` was tested, and the survival was 94%. With `CCC(C(=O)OC(C)C)n1cnc2sc3c(c2c1=O)CCC(C)C3` (centres undefined) the survival was 93%. `CCOc1ccc(CCNC(=O)c2sc3ncccc3c2-n2c(C)ccc2C)cc1` was tested, and the survival was 106%. `CC(C)c1ccc(NC(=O)C(C)N(c2ccccc2)S(C)(=O)=O)cc1` (centres undefined) was tested, and the survival was 65%. With `Cc1cc(Nc2cccc(O)c2)c2cccc(Br)c2n1` the survival was 61% (active). With `COc1ccccc1CNC(=O)C(=O)NCC(c1cccs1)S(=O)(=O)c1ccc(F)cc1` (centres undefined) the survival was 80%. Work on `COc1cc(OC)c(OC)cc1CNCCSc1nnnn1-c1ccccc1` yielded a survival of 61%. For `Cc1ccc(Cl)cc1NC(=O)C(C)n1nnc2sc(-c3ccccc3)cc2c1=O` (centres undefined), the survival was 59%. With `Cc1ccc(C(=O)Nc2cccc(O)c2)cc1S(=O)(=O)N1CCCCCC1` the survival was 79%. `O=C(Nc1cccc(F)c1)c1ccc2oc(=O)n(Cc3ccccc3)c2c1` gave a survival of 70%. `CCCCCNS(=O)(=O)c1ccc(N2CCCCS2(=O)=O)cc1` showed a survival of 77%. Molecule `COc1ccc(S(=O)(=O)Nc2cccc(-c3ccc(N4CCCC4)nn3)c2)cc1F` has a survival of 85%. In the case of `Cn1nc(-c2ccccc2F)c2cc(C(=O)NCc3ccccc3Cl)sc21`, the survival is reported as 56% (active). In the case of `COC(=O)c1c(NC(=O)COc2cc(C)c(Cl)c(C)c2)sc2c1CCCC2`, the survival is reported as 147%. In the case of `Cc1oc(-c2cccc(Cl)c2)nc1CSCC(=O)O`, the survival is reported as 75%. For `CCOC(=O)c1cnc2c(ccc3ccccc32)c1Nc1cccc(C(F)(F)F)c1`, the survival was 36% (active). `Cc1ccc2c(c1)C(=O)OC(C(=O)Nc1ccc(C(=O)O)cc1)C2` (centres undefined) was tested, and the survival was 65%. Molecule `Cc1ccc(CSc2n[nH]c(-c3ccccc3O)n2)cc1` has a survival of 62%. In the case of `Cc1cc(N)c(O)cc1C`, the survival is reported as 61%. In the case of `O=C(Nc1nc2c(Cl)cccc2s1)c1ccc(S(=O)(=O)N2CCc3ccccc32)cc1`, the survival is reported as 69%. In the case of `CCN(CC)C(=O)c1cc(-c2ccccc2)on1`, the survival is reported as 101%. For `CCSc1nsc(NC(=O)Nc2cccc(F)c2)n1`, the survival was 1% (active). In the case of `COc1ccccc1C(=O)NCCn1cc(SCc2ccccc2Cl)c2ccccc21`, the survival is reported as 34% (active). `Cc1cccc(-c2nc(SCC(=O)Nc3ccc4c(c3)OCO4)c(-c3ccccc3)[nH]2)c1` was tested, and the survival was 40% (active). Molecule `COc1ccccc1N1CCN(C(c2ccc(Cl)cc2)c2nnc(-c3cccc(F)c3)o2)CC1` (centres undefined) has a survival of 62%. `COc1ccc(CNS(=O)(=O)c2cc3c(cc2Cl)N(C(C)=O)CCO3)cc1` was tested, and the survival was 74%. With `CC1CCN(S(=O)(=O)c2ccc3c(c2)oc(=O)n3CC(=O)N2CCCCC2)CC1` the survival was 66%. With `Cc1nc2nc(NCc3ccc(Cl)cc3)[nH]n2c(=O)c1Cc1ccccc1` the survival was 40% (active). With `CC(=O)NCC(c1ccc2c(c1)OCO2)N1CCN(c2ccccc2)CC1` (centres undefined) the survival was 80%. With `Cc1ccc2nc(Cl)c3cc(C(=O)N4CCCC(C)C4)sc3c2c1` (centres undefined) the survival was -7% (active). `Cc1cc(C)c(NC(=O)CSc2nccn2Cc2ccco2)c(C)c1` was tested, and the survival was 76%. With `CC(=O)c1cc2c(cc1N/C(=N/S(=O)(=O)c1ccc(Cl)cc1)c1ccc(F)cc1)OCO2` the survival was 99%. Molecule `CC1CCN(C(=O)Cn2cc(SCC(=O)NCc3ccccc3Cl)c3ccccc32)CC1` has a survival of 64%. In the case of `Cc1ccc(OCc2ccc(-c3nc(C#N)c(N4CCC(C)CC4)o3)o2)cc1`, the survival is reported as 58%. Molecule `Cc1ccc(NC(=O)c2ccc(NC(=O)CCS(=O)(=O)c3cccs3)cc2)cc1F` has a survival of 81%. For `CCOC(=O)c1cnc2ccc(OC(F)(F)F)cc2c1Nc1ccccc1C(=O)O`, the survival was 37% (active). For `Cc1oc2ccc(O)c(CN(C)Cc3ccccc3)c2c1C(=O)Nc1cccc(C(F)(F)F)c1`, the survival was 6% (active). With `CCOc1ccccc1NC(=O)C1CCN(S(=O)(=O)c2ccc3[nH]c(=O)ccc3c2)CC1` the survival was 63%. `Cc1ccc(CCNC(c2ccc(F)cc2)c2nnc(-c3ccccc3Cl)o2)cc1` (centres undefined) was tested, and the survival was -8% (active). Molecule `N#CC1=C(N)N(c2ccc(Cl)cc2)C2=C(C(=O)CCC2)C1c1cc(CN2CCOCC2)cs1` (centres undefined) has a survival of 59%. `COC(=O)CSc1ncc(C#N)c(N)n1` was tested, and the survival was 110%. In the case of `Cc1ccc2nc(Cl)c3cc(C(=O)NC4CCC(C)CC4)sc3c2c1` (centres undefined), the survival is reported as 57%. Molecule `C=CCNC(=S)N1CCC(C(=O)c2ccc(C)cc2)CC1` has a survival of 103%. In the case of `Cc1ccc(C2CCN(C(=O)Nc3ccc(Cl)c(Cl)c3)C2)cc1` (centres undefined), the survival is reported as 20% (active). Molecule `COc1ccc(CNC(=O)CN2C(=O)COc3ccccc32)c(OC)c1` has a survival of 89%. `CCCC(C(=O)NC1CCCC1)N(C(=O)Cn1nnc(-c2ccc(C)o2)n1)c1ccccc1` (centres undefined) was tested, and the survival was 89%. `CCc1c(CN2CCN(c3ccc(F)cc3)CC2)csc1C` was tested, and the survival was 38% (active). In the case of `O=C(NCc1noc2ccccc12)N1CCN(c2ccccc2)CC1`, the survival is reported as 44%. With `Cc1ccc(NC(=O)CSc2nc3nccnc3c(=O)n2CCc2c[nH]c3ccccc23)cc1` the survival was 82%. `O=S1(=O)N=C(Nc2cccc(C(F)(F)F)c2)c2ccccc21` was tested, and the survival was 53%. `Cc1cccc(Cn2c(=O)n(-c3cc(C)cc(C)c3)c(=O)c3oc4ccccc4c32)c1` showed a survival of 71%. With `COc1cc(NC(=O)CC2C(=O)N(c3cccc(C)c3)C(=O)N2Cc2ccco2)cc(OC)c1` (centres undefined) the survival was 101%. With `COc1ccc(/C=C/c2nc(C#N)c(NC3CCCCC3)o2)cc1OC` the survival was 36% (active). With `Cc1cccc(NC(=O)c2oc3ccccc3c2NC(=O)Cc2coc3ccc(C(C)C)cc23)c1` the survival was 67%. With `CCOc1ccc(C2C(=O)N(C3CCCCCC3)CC(=O)N2CCc2ccccc2)cc1OC` (centres undefined) the survival was 88%. `CCN(c1ccccc1)c1nnc(NC(=O)Nc2ccc(Br)c(C)c2)s1` was tested, and the survival was 89%. With `Cc1ccc(-n2nc(C)c3c(C(=O)NCCc4ccccc4)cc(C)nc32)cc1` the survival was 70%. Molecule `Cc1c(-c2ccc(Br)cc2)c(=O)oc2ccc(OC(=O)N3CCOCC3)cc12` has a survival of 86%. `COc1ccc2c(c1)cc1c(=O)n(CC(=O)NC3CCCCC3)nc(C)n12` showed a survival of 70%. For `CC(C)C(=O)Nc1ccc2nc(SCC(=O)N3CCc4ccccc43)sc2c1`, the survival was 97%. `CCCN(CCC)C(=O)Cn1c(=O)n(CCCCCC(=O)NCc2ccccc2Cl)c(=O)c2sccc21` gave a survival of 81%. Work on `COc1ccc(NC(=O)CSc2oc(-c3ccc(C)cc3)nc2S(=O)(=O)c2ccc(C)cc2)c(OC)c1` yielded a survival of 60%. In the case of `Cc1ccccc1NC(=O)c1c(NC(=O)C(C)Oc2cccc(Cl)c2)sc2c1CCCC2` (centres undefined), the survival is reported as 40% (active). `Cc1ccc(-c2nc(NC(=O)CSc3ccc4ccccc4n3)ns2)cc1` showed a survival of 77%. `O=C(CSc1nccn1Cc1ccccc1)NC1CCCC1` gave a survival of 69%. `COc1ccc(NC(=O)c2c(NC(=O)COc3ccccc3)sc3c2CCC(C)C3)cc1` (centres undefined) showed a survival of 120%. `Cc1c(C(=O)N2CCC(C)CC2)c(S(=O)(=O)Nc2ccc(OC(F)(F)F)cc2)c(C)n1C` gave a survival of 91%. Work on `COc1cccc(C2=NS(=O)(=O)N(C)C(C(=O)Nc3cccc(O)c3)=C2)c1` yielded a survival of 70%.
